This passage reports z-score and composite z-score results from PubChem BioAssay.

The nature of test [1]: optical density shifts of acrAB sulA E. coli – strain DRC41, OD650, 48 h, E. coli filamentation inducer project, primary screen (AID 1152).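 Further: E. coli MC1000 strain DRC41 lacking acrAB efflux pump and sulA.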 The settings on record: higher = more signal, called active from +8 up or from −8 down.
A short description of test [2]: probe aLefty1 binding on compound microarray – biochemical, small-molecule microarray, 635/667 nm fluorescence, primary screen (AID 1153).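 Further: score merges spot fluorescence with signal-to-noise ratio from the scanned slide images.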 The settings on record: higher = more signal.
A short description of test [3]: plasmodial surface anion channel blockers, osmotic lysis – cell-based, P. falciparum Indochina, OD700, 1 h, primary screen (AID 1154). Particulars: P. falciparum Indochina infected RBC osmotic lysis, higher = more signal, called active from +8 up or from −8 down.
Test [4] is described as follows: plasmodial surface anion channel blockers, osmotic lysis – cell-based, P. falciparum Indochina, OD700, 2 h, primary screen (AID 1155).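 Further: lysis reports solute entry through the parasite surface anion channel PSAC.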 The settings on record: P. falciparum Indochina infected erythrocytes, higher = more signal, called active from +8 up or from −8 down.
Test [5] can be described thus: changes in parasitized red cell lysis, either direction – P. falciparum Indochina, OD700, 3 h, PSAC antagonist project, primary screen (AID 1156). Particulars: P. falciparum-infected erythrocytes, osmotic lysis, higher = more signal, called active from +8 up or from −8 down.
Test [6] can be described thus: plasmodial surface anion channel blockers, osmotic lysis – cell-based, P. falciparum Indochina, OD700, 18 h, primary screen (AID 1157). Particulars: P. falciparum Indochina infected erythrocytes, osmotic lysis OD700, 18 h; higher = more signal, called active from +8 up or from −8 down.
Test [7] is described as follows: S6 kinase pathway phospho-S6 level changes – cell-based, A549, cytoblot, luminescence, serum-stimulated, primary screen (AID 1158).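 Further: serum-stimulated A549 lung adenocarcinoma cells; signal is phosphorylated S6 detected by cytoblot immunostaining with HRP secondary.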 Particulars: 5 h, higher = more signal.
Test [8] has as its target NADPH oxidase 2 (Homo sapiens) (UniProt P04839). The test can be described thus: compounds shifting NOX2 Amplex Red fluorescence – cell-based, HEK293-NOX2, PMA-stimulated, NOX inhibitor project, primary screen (AID 1159). Further: test concentration not given here. The settings on record: 45 min, higher = more signal, called active from +8 up or from −8 down.
The target of test [9] is NADPH oxidase 4 (Homo sapiens) (UniProt Q9NPH5). Nature of the test: compounds shifting NOX4 Amplex Red fluorescence – cell-based, HEK293-NOX4, tetracycline-induced, NOX inhibitor project, primary screen (AID 1160). Particulars: HEK293-NOX4, Amplex Red H2O2 fluorescence, 45 min; higher = more signal, called active from +8 up or from −8 down.
NADPH oxidase 4 (Homo sapiens), sequence (Q9NPH5 whole entry, looked up): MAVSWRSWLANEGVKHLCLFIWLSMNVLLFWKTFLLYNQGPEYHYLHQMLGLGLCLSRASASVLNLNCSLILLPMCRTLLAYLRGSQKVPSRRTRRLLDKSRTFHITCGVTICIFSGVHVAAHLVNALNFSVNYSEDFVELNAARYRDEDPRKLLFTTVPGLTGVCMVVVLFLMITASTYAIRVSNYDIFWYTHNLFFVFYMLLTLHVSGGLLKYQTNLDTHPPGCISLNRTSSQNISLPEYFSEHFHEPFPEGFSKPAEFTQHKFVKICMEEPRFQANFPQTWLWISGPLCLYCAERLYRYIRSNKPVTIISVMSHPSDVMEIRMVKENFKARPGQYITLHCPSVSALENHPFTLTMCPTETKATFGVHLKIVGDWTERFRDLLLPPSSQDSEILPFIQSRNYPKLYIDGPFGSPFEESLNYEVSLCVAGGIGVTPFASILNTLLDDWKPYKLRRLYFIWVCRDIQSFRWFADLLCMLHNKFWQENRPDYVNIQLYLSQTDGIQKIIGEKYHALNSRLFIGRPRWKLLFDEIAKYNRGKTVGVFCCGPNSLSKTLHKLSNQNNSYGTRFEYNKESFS
Test [10] has as its target NADPH oxidase 5 (Homo sapiens) (UniProt Q96PH1). Nature of the test: compounds shifting NOX5 Amplex Red fluorescence – cell-based, HEK293-NOX5, NOX inhibitor project, primary screen (AID 1161). Particulars: HEK293-NOX5, ionomycin, 45 min, higher = more signal.
The nature of test [11]: compound effects on lung adenocarcinoma cell viability – A549, calcein-AM fluorescence, 48 h, basal, profiling panel (AID 1162). Further: test concentration not given here. The settings on record: higher = more signal.
Test [12] in a line: compound effects on differentiated 3T3-L1 adipocyte viability – cell-based, 3T3-L1 adipocytes, calcein-AM fluorescence, 48 h, basal, profiling panel (AID 1163). Further: test concentration not given here. Particulars: 3T3-L1 adipocytes viability, higher = more signal.
A short description of test [13]: compound effects on hepatocellular carcinoma cell viability – HepG2, calcein-AM fluorescence, 48 h, basal, profiling panel (AID 1164). Further: test concentration not given here. Particulars: higher = more signal.
Test [14] is described as follows: compound effects on multiple myeloma cell viability – MM1S, calcein-AM fluorescence, 48 h, basal, profiling panel (AID 1165).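 Further: viability of MM1S multiple myeloma cells under basal unstimulated conditions; test concentration not given here.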 The settings on record: higher = more signal.
The nature of test [15]: calcein-AM signal in unstimulated myeloma cells – cell-based, calcein-AM fluorescence, 48 h, PK04 Diversity Set, profiling panel (AID 1166).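 Further: cells grown under basal conditions without added stimulus; test concentration not given here.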 The settings on record: RPMI8226 myeloma viability, higher = more signal.
Test [16] can be described thus: JC-1 mitochondrial signal, unstimulated HepG2 cells – cell-based, JC-1 fluorescence, 24 h, 100 nL compound, profiling panel (AID 1167). Further: test concentration not given here. Particulars: HepG2 mitochondrial potential, higher = more signal.
The nature of test [17]: JC-1 mitochondrial signal, unstimulated adipocytes – cell-based, JC-1 fluorescence, 3T3-L1 adipocytes, 24 h, 100 nL compound, profiling panel (AID 1168). Further: test concentration not given here. Particulars: JC-1 mitochondrial fluorescence, higher = more signal, called active from +8 up or from −8 down.
Test [18] can be described thus: JC-1 mitochondrial signal, unstimulated myeloma cells – cell-based, JC-1 fluorescence, RPMI8226, 24 h, 100 nL compound, profiling panel (AID 1169). Further: test concentration not given here. The settings on record: JC-1 mitochondrial potential fluorescence, higher = more signal.
A short description of test [19]: JC-1 mitochondrial signal, unstimulated MM1S myeloma – cell-based, JC-1 fluorescence, 24 h, 100 nL compound, profiling panel (AID 1170). Further: test concentration not given here. The settings on record: MM1S mitochondrial potential, higher = more signal.
Test [20] in a line: resazurin metabolic signal in A549 cells – cell-based, resazurin fluorescence, 24 h, PK04 Diversity Set, profiling panel (AID 1171). Further: test concentration not given here. The settings on record: A549 viability, higher = more signal, called active from +8 up or from −8 down. In general terms: The colour change of resazurin is a common sign of viable cells or microbes.

Activity calls are given as the source filed them.

NADPH oxidase 2 (Homo sapiens), sequence (P04839 whole entry, looked up): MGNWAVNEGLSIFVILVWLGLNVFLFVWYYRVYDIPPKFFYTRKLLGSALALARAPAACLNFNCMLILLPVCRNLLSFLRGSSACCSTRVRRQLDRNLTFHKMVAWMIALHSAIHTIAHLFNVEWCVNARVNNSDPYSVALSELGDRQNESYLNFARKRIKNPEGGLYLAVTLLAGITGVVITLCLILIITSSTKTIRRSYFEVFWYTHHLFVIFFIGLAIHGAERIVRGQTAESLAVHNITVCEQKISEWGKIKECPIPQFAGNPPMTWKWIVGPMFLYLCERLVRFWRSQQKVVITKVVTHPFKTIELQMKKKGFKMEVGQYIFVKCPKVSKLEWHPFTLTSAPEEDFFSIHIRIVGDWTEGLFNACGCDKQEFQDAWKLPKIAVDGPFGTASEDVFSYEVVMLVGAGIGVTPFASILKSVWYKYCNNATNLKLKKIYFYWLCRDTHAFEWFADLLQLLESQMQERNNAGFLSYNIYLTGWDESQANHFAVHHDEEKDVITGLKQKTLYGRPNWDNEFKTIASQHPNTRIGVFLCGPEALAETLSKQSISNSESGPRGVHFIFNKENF
NADPH oxidase 5 (Homo sapiens), sequence (Q96PH1 whole entry, looked up): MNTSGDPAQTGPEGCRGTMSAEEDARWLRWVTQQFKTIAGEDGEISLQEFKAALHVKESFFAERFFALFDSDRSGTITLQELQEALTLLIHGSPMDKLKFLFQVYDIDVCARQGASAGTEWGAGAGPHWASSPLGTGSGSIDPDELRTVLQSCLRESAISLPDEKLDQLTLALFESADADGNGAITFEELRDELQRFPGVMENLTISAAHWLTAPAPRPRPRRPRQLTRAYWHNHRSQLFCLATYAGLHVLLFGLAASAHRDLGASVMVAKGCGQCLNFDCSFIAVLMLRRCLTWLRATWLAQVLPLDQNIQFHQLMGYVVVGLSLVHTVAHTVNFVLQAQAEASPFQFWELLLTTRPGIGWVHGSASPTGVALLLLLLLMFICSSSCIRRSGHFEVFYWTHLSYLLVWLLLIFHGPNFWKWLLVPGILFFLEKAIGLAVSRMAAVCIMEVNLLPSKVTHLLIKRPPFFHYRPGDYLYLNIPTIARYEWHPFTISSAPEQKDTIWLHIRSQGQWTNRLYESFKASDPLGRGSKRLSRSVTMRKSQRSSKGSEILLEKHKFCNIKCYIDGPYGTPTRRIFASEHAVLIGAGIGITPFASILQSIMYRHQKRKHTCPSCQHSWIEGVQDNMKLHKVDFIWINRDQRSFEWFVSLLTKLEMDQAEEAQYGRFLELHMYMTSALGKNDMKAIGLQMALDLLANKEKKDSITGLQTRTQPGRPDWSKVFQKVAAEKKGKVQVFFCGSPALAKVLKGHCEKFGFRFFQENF

Take `COC(=O)c1c2oc(c1C(=O)OC)C(=O)NC1(CCCCC1)c1cn(nn1)C[C@H](Cc1ccccc1)NC(=O)N[C@H](CO)CC2`: the z-score in test [1] was 2.35 (inactive); in [3], 1.66 (inactive); in test [4], -0.265 (inactive); in [5], 0.869 (inactive); in [6], 0.285 (inactive); in test [7], 0.229. Moreover, the z-score in [8] is -0.463 (inactive); in [9] it was 1.26 (inactive); in [10], -0.0346; in test [11], 0.947; in test [12], -0.0442; in test [13] it was 0.22. Also, the z-score is 0.813 in [14]; 1.17 in test [15]; 0.537 in [16]; 0.691 (inactive) in test [17]; 0.564 in [18]; -0.887 in test [19]. Moreover, in test [20], the z-score is 1.09 (inactive). In [2], this compound had a composite z-score of -0.258.
For `COCCOC(=O)N1C(=O)[C@@]2(c3cc(C#CCCO)ccc31)[C@H](c1ccc(O)cc1)N1[C@H](c3ccccc3)[C@H](c3ccccc3)OC(=O)[C@H]1[C@@H]2C(=O)N1CCN(c2ncccn2)CC1`, the z-score in test [1] was 0.209 (inactive); in test [3] it was 1.65 (inactive); in [4], 0.0986 (inactive); in [5], 0.599 (inactive); in test [6] it was 0.235 (inactive); in test [7], 0.078. The z-score in test [8] is 1.11 (inactive); in test [9], 0.682 (inactive); in test [10], 1.85; in test [11] it was -0.858; in [12], -0.721; in test [13], -0.753. Also, the z-score is -0.0852 in test [14]; 0.248 in [15]; 0.0243 in test [16]; -1.45 (inactive) in [17]; -0.139 in [18]; -0.611 in [19]. Besides, the z-score in [20] was 0.838 (inactive). The compound further yielded a composite z-score in [2] of 1.97.
With `CC(C)NC(=O)[C@@]1(Cc2ccccc2I)c2ccccc2C(=O)N(Cc2ccccc2Cl)[C@H]1c1ccc(CO)cc1`, the z-score in test [1] is -0.522 (inactive); in test [3], 10.7 (active); in test [4] it was 1.77 (inactive); in [5], 0.614 (inactive); in [6] it was 1.06 (inactive); in [7], 0.026. The z-score in [8] is 0.284 (inactive); in test [9], 0.904 (inactive); in [10] it was 0.774; in [11], -0.271; in [12] it was 0.0063; in test [13] it was 0.768. Further, the z-score in test [14] is -1.59; in test [15] it was -2.03; in [16], -0.274; in test [17] it was 0.131 (inactive); in test [18] it was 0.0101; in test [19], -0.756. Besides, the z-score in [20] is 0.0211 (inactive). This compound returned a composite z-score in [2] of 0.223.
With `O=C(CS)NCCCCCNC(=O)[C@H]1C[C@H]2C(=O)NCC(=O)N2[C@H]1c1ccc(O)cc1`, the z-score was 1.43 (inactive) in test [1]; 0.279 (inactive) in test [3]; -0.723 (inactive) in test [4]; -0.813 (inactive) in [5]; -2.32 (inactive) in test [6]; -0.0935 in [7]. For the same compound, the z-score in test [8] was -0.297 (inactive); in test [9], 0.243 (inactive); in test [10] it was 1.16; in [11] it was 0.67; in test [12], 0.537; in test [13], -0.815. Also, the z-score in [14] is 0.0607; in test [15], -0.261; in test [16] it was -0.557; in [17], 0.185 (inactive); in test [18] it was 0.415; in [19] it was -0.167. Besides, the z-score in test [20] was 0.847 (inactive). For the same compound, the composite z-score in test [2] was -0.479.
Regarding `C=CC[C@]1(C(N)=O)N=C(c2ccc(OCCCO)cc2)O[C@H]1c1ccccc1`, the z-score in [1] is -0.0378 (inactive); in test [3] it was 6.38 (inactive); in [4] it was 1.44 (inactive); in test [5], 0.99 (inactive); in [6], 0.765 (inactive); in test [7] it was -0.039. For the same compound, the z-score in [8] was 0.737 (inactive); in test [9], 0.676 (inactive); in test [10], 0.145; in test [11] it was 0.354; in test [12], 0.464; in [13], -0.717. For the same compound, the z-score is -0.519 in [14]; -0.111 in [15]; -0.579 in test [16]; -1.09 (inactive) in test [17]; -0.414 in test [18]; 0.13 in test [19]. In addition, the z-score in test [20] is -0.0187 (inactive). Further, the composite z-score in test [2] was -0.0057.
